# High-throughput results: PubChem BioAssay, National Center for Advancing Translational Sciences (NCATS)
# Shown is part of a subset that was picked to be rich in hits.
# MLL CXXC-DNA inh = qHTS Fluorescence Polarization Assay for Inhibitors of MLL CXXC domain - DNA interaction | MLL-CXXC / FITC-HOXA9 DNA fluorescence polarization | Potency, µM (highest dose often 115 µM), for inactives: at the top dose activity change, negative = inhibition, actives largely listed as inhibitors | actives 0.037% (n = 290,000); active = well fitted inhibition curve with a large enough effect in the polarisation, with a control signal flat, not every such curve was filed as active; inconclusive = small, poorly fitted or top-dose-only effect, or effect the other way, or a change in a side signal; inactive = no such curve, though single readings can be large or run the other way; the % refers to the polarisation; note: potency is the fitted concentration of half-maximal effect
#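 Fluorescence polarization: 7 uM MLL-CXXC (stock) preincubated 5 min with compounds, then 50 nM fluorescein-HOX-A9 DNA (stock) added; 30 min ambient. Buffer 50 mM Tris-HCl pH 7.5, 50 mM NaCl, 1 mM DTT, 0.05% BSA.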
# Menin-MLL FL inh = qHTS Assay for Inhibitors Targeting the Menin-MLL Interaction in MLL Related Leukemias: Competition With Fluorescein Labeled MLL-derived Peptide. Fluorescence polarization, fluorescein-MLL peptide displacement from menin. 290,000 tested, under 10 active. FP activity change, % at 61.4 µM; active = well fitted curve in the direction sought with a large enough effect in the polarisation, not every such curve was filed as active; inconclusive = small, poorly fitted or top-dose-only effect, or effect the other way, or a change in a side signal; inactive = no such curve, though single readings can be large or run the other way; the % refers to the polarisation; note: % of control where 0% means no effect
# ClpP mod = qHTS Assay for Activators of ClpP; ATP-dependent Clp protease proteolytic subunit (Bacillus subtilis (strain 168)), P80244; purified B. subtilis ClpP, FRET peptide cleavage, 20 min; Potency, µM (series often up to 57.5 µM), for inactives: at the highest dose activity change, negative = active; actives 1.9% (n = 340,000); active = well fitted falling curve with a large enough effect; inconclusive = small, poorly fitted or top-dose-only effect; inactive = no such curve, though single readings can be large or run the other way; note: potency is the fitted concentration of half-maximal effect; the source files actives as falling curves though it sought activators and does not explain the sign; nearly all actives have a fitted effect of over 65% in size
#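 Purified B. subtilis ClpP, 10 microg/mL final in Tris/HCl pH8 with KCl, BSA, glycerol and Tween-20, cleaved an Abz/nitrotyrosine-quenched decapeptide. Fluorescence (ex 320, em 430) was read at 0 and 20 min at room temperature. Delta was normalized to 5.8 microM ADEP and DMSO/no-enzyme controls.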
# p53 reactivation = qHTS assay for re-activators of p53 using a Luc reporter; actives 0.063% (n = 320,000); AID 504706, 2011; Potency, µM (series often up to 92.2 µM), for the others: top-dose activity change, positive = activation, usual class: activators; H1299 p53-A138V BP100-luciferase reporter, luminescence, 24 h; active = well fitted activation curve with a large enough effect; inconclusive = small, poorly fitted or top-dose-only effect; inactive = no such curve, though single readings can be large or run the other way; note: potency is the fitted concentration of half-maximal effect; % of control where 0% means no effect; nearly all actives have a fitted effect of over 45% in size
#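 H1299 (p53-null), stable ts p53-A138V + BP100-Luc; 1000 cells/well, Opti-MEM/10% FBS; cpd 4 pt, 1:5; 24 h, 37 deg C, 5% CO2; detection reagent 10 min RT; luminescence.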
# Menin-MLL TR inh = qHTS Assay for Inhibitors Targeting the Menin-MLL Interaction in MLL Related Leukemias: Competition With Texas Red Labeled MLL-derived Mutant Peptide; Menin + Texas Red MLL mutant peptide, fluorescence polarization; O00255; Potency, µM (highest dose often 61.6 µM), without a hit: top-dose FP activity change, negative = inhibition, actives largely listed as inhibitors; actives 0.23% (n = 270,000); active = well fitted inhibition curve with a large enough effect in the polarisation, with a control signal flat, not every such curve was filed as active; inconclusive = small, poorly fitted or top-dose-only effect, or effect the other way, or a change in a side signal; inactive = no such curve, though single readings can be large or run the other way; the % refers to the polarisation; note: potency is the fitted concentration of half-maximal effect; % of control where 0% means no effect
# * = called active by the depositor; ? = inconclusive; nt = not tested or not shown.
SMILES,MLL CXXC-DNA inh,Menin-MLL FL inh,ClpP mod,p53 reactivation,Menin-MLL TR inh
CCc1cc2c(-c3ccccc3)cc(=O)oc2cc1OC(C)C(=O)O (stereo not given),-21.1%,-1.0,-28.1%,2.8%,1.4%
COc1cc(CC(NC(C)=O)C(=O)NC2CCN(c3nc(C)cc(C)c3C#N)CC2)cc(OC)c1 (stereo not given),5.0%,1.8,?,-25.3%,0.0%
COc1cccc(N2CC(C(=O)Nc3nnc(SCc4cccnc4)s3)CC2=O)c1 (stereo not given),8.0%,3.6,12.6µM*,-17.0%,-1.0%
COc1cc(/C=N/NC(=O)CCN2CCN(C)CC2)cc2c1OCO2,-8.0%,nt,15.8µM*,2.4%,nt
COc1ccc(-c2ccc(C(=O)NCC3CC3)c3occc23)c(C)c1,nt,nt,4.2%,nt,nt
CCc1nnc(SCc2cn3c(C)cc(C)nc3n2)n1N,-9.3%,1.3,11.2µM*,1.1%,-20.4%
FC(F)(F)c1nc(-c2cccs2)ncc1-c1nnnn1-c1ccc(Cl)cc1,-14.5%,2.6,35.5µM*,3.2%,4.2%
CCC1c2ccc(C)n2CCN1C(=O)Nc1ccccc1C(=O)OC (stereo not given),5.9%,4.6,35.5µM*,?,-2.6%
CCOC(=O)Nc1nnc(-c2cccc(OC)c2)s1,1.9%,2.9,6.7%,?,-12.7%
O=C(Cn1c(-c2cccs2)cc2ccccc21)N1CCN(c2ccccc2F)CC1,nt,nt,14.1µM*,nt,nt
CCC(C)c1ccccc1NC(=O)COC(=O)c1ccc2[nH]c3c(c2c1)CCCC3 (stereo not given),-7.7%,3.0,31.6µM*,2.2%,-1.6%
Cc1cc2ncn(C(=O)c3cc(-c4ccccc4)nc4ccccc34)c2cc1C,-0.4%,1.9,14.1µM*,-4.2%,-6.5%
CCCNC(=O)Cn1c(=O)/c(=C\c2ccc(-c3ccc([N+](=O)[O-])cc3)o2)s/c1=C\C(=O)C(C)(C)C,1.5%,?,-4.4%,-9.5%,17.8µM*
Cc1cc(NC(=O)CSc2nc(N)c(NC(=O)c3ccccc3F)c(=O)[nH]2)no1,-6.6%,nt,15.8µM*,-4.0%,nt
CCCCN(Cc1cc2cc(OC)ccc2[nH]c1=O)C(=O)c1ccco1,-2.5%,2.0,31.6µM*,-1.1%,-14.3%
N#CC12COC3(CCCCC3C1(C#N)C#N)OC2=N (stereo not given),0.0%,?,-2.3%,-0.8%,nt
Cc1ccc(-n2nnnc2SCc2nc3sc(C)c(C)c3c(=O)[nH]2)cc1,29.8%,11.6,3.55µM*,-0.4%,-16.6%
Oc1ccccc1C=Nc1ccccc1-c1nc2ccccc2[nH]1,10.0%,6.5,28.2µM*,?,13.3%
COc1ccc(-c2nc(CSCC(=O)NCc3ccccc3Cl)c(C)o2)cc1OC,nt,nt,20µM*,nt,nt
c1csc(-c2nc(NCCCN3CCOCC3)c3ccccc3n2)c1,23.3%,-2.0,35.5µM*,-7.6%,-1.3%
COc1ccc(-c2onc(C)c2C)cc1S(=O)(=O)N1c2ccccc2CC1C (stereo not given),nt,nt,0.4%,nt,nt
C=CCN(CC=C)c1ccc(/C=C/c2ccnc3ccccc23)cc1,nt,nt,-7.4%,nt,nt
COc1ccc(-c2ncncc2-c2ccc(OC)c(OC)c2)c(O)c1,5.7%,0.9,20µM*,4.0%,-15.0%
O=C(NCc1ccc(F)cc1)c1cc2cccc3c2n1CCS3,nt,nt,4.0%,nt,nt
Brc1ccc(C=C2C=c3ccccc3=C2)cc1,nt,nt,0.2%,nt,nt
SMILES,MLL CXXC-DNA inh,Menin-MLL FL inh,ClpP mod,p53 reactivation,Menin-MLL TR inh
O=c1cc(O)c2c([nH]1)CCC2,nt,nt,-5.1%,nt,nt
N#Cc1nc(-c2ccc(OCc3ccccc3Cl)cc2)oc1N1CCC(C(N)=O)CC1,nt,nt,4.4%,nt,nt
Cc1ccc(-c2c(C(=O)N/N=C/c3ccc(OC(C)C)cc3)nnn2-c2nonc2N)cc1,2.5%,nt,28.2µM*,-1.4%,nt
COc1cc(OC)c2c(-c3cccc(-c4cccc(C)c4)c3)cc(=O)oc2c1,nt,-0.7,22.4µM*,8.5%,-12.9%
CCOC(=O)COc1c(OC)cc(Cl)cc1C1Nc2ccccc2C(=O)N1c1ccc(F)cc1 (stereo not given),-3.4%,3.6,31.6µM*,-2.3%,2.9%
O=C1/C(=C/c2cccs2)Cc2ccccc21,7.4%,8.6,-1.9%,39.8µM*,25.7%
Cc1noc2ncnc(Oc3ccccc3)c12,8.2%,4.3,25.1µM*,0.2%,?
COc1ccc2cc3c(N)nn(C(=O)c4ccc(Cl)c([N+](=O)[O-])c4)c3nc2c1,33.9%,3.6,1.7%,58.1%,3.3%
Clc1ccc(-c2nc3sccn3c2/C=N/OCc2ccc(Cl)c(Cl)c2)cc1,nt,4.4,nt,nt,7.5%
CCNC(=O)Cc1c(OC)ccc2cc(Br)ccc12,-12.4%,0.3,-2.6%,-1.5%,-12.3%
O=C(Cn1cnc2sc(-c3ccccc3)cc2c1=O)NCc1ccco1,6.3%,10.6,-3.0%,-6.8%,25.1µM*
CCOC(=O)c1c(NC(=O)c2cc(-c3ccc(Br)cc3)on2)sc(C)c1C,nt,nt,-1.0%,nt,nt
CCCOC(=O)C1=C(C)CS[C@@H]2[C@H](NC(=O)COc3ccccc3)C(=O)N12,nt,nt,-14.2%,nt,nt
Cc1nn2c(NC(C)C)c3c(nc2c1-c1ccccc1)CCC3,-6.0%,-1.9,1.1%,1.7%,nt
COc1ccc2[nH]c(=O)c(C(c3nnnn3C3CCCC3)N3CCN(Cc4ccc5c(c4)OCO5)CC3)cc2c1 (stereo not given),20.5%,1.8,28.2µM*,3.4%,0.5%
CSc1nc(C)cc(/C=C\c2ccccc2)c1C#N,5.8%,4.4,28.2µM*,9.8%,-4.1%
COc1ccc(-c2ccc(C#N)c(SCC(=O)OCc3ccccc3)n2)cc1OC,-13.6%,3.2,?,9.9%,-0.8%
Cc1cc(C)c(C)c(S(=O)(=O)Nc2ccccc2C(=O)O)c1C,-19.1%,-1.3,nt,-2.0%,36.8%
CC(=O)Nc1ccc(NS(=O)(=O)c2c(C(=O)N3CCCCCC3)c(C)n(C)c2C)cc1,nt,nt,-1.4%,nt,nt
Cc1ccnc2c(Cl)c(Cl)ccc12,nt,nt,-0.4%,nt,nt
CCCc1nc(NC2CCCCC2)c(C#N)c2c1COC(C)(C)C2,1.2%,1.8,35.5µM*,-4.3%,-1.0%
CCc1ccccc1NC(=O)N(C)CCc1c(C)nn(C)c1C,nt,nt,-0.4%,nt,nt
CC(C)(C)C1CCC(=NNC(=S)Nc2cccnc2)CC1 (stereo not given),5.7%,-8.0,nt,-1.9%,-6.6%
CCc1nc(NCC2CCCO2)c(C#N)c2c1COC(C)(C)C2 (stereo not given),0.9%,1.9,13.0%,-0.3%,-15.5%
O=C(O)c1ccccc1-c1ccccc1C(=O)NCc1ccccc1F,-1.3%,-5.5,8.91µM*,13.0%,16.1%
Fc1ccccc1COc1ccc(Br)cc1CNCc1ccncc1,-19.8%,-1.0,0.9%,-6.7%,?
